PubChem BioAssay (NCATS)
Results filed as inconclusive are left out. Activity calls are given as the source filed them. Unless noted, calls follow the shape of the dose curve; as a rule, active = well fitted curve in the direction sought with a large enough effect; inconclusive = small, poorly fitted or top-dose-only effect, or another doubt; inactive = no such curve, though single readings can be large; an effect the other way counts as inactive or inconclusive.

Key:
[1] = molecular target: ATP-dependent DNA helicase Q1 (Homo sapiens) (UniProt P46063); assay: qHTS Validation Assay for Inhibitors of RecQ-Like Dna Helicase 1 (RECQ1) (AID 2353); also: potency is read from the fitted curve at half-maximal effect
Sequence of ATP-dependent DNA helicase Q1 (Homo sapiens) (P46063 whole entry, looked up): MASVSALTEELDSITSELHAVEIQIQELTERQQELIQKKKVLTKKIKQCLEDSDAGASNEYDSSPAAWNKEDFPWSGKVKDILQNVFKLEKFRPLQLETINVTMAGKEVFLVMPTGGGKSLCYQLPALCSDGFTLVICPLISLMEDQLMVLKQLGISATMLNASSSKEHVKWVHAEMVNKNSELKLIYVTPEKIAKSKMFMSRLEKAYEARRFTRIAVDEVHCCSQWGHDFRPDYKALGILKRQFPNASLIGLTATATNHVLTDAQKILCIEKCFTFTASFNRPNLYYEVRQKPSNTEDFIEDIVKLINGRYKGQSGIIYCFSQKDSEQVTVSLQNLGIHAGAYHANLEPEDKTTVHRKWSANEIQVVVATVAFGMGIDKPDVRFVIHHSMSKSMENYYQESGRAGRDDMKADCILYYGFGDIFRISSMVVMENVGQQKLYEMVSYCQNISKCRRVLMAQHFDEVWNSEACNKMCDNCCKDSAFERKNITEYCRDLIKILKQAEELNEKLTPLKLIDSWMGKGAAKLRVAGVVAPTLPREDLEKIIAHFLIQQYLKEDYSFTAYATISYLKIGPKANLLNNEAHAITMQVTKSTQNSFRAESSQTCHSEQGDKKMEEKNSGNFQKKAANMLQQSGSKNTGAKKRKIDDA
How it was run: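 50 nM RECQ1T1 preincubated 15 min with compound in Tris pH 8.0 buffer with MgCl2, DTT, Tween-20 and 2.5 ug/ml poly(dI-dC); started with 200 nM TAMRA/BHQ-2 forked duplex and 2 mM ATP. Unwinding read as fluorescence (525/598 nm), two reads 2 h apart.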

[2] = High Content Imaging Cell-Based qHTS for Inhibitors of the mTORC1 Signaling Pathway in MEF Cells (AID 2667); also: potency is read from the fitted curve at half-maximal effect
How it was run: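 MEF (Tsc2-/-, p53-/-, WT Tsc2 re-expressed); cpd 24 h, 37 °C; PFA fix; Alexa-488 anti-p-rpS6 Ser235/236, PI, Hoechst; IN Cell imaging; Hoechst/Alexa-488 intensity ratio; % active cells, thresholds set from rapamycin and DMSO wells.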

[3] = molecular target: DNA polymerase III PolC-type (Bacillus subtilis (strain 168)) (UniProt P13267); assay: qHTS Validation Assay for the Inhibitors of DNA Replication in Gram-Positive Bacteria (AID 485295);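 also: reconstituted holoenzyme with PolC plus beta clamp SSB and primase; PicoGreen fluorescence of double-stranded DNA made on primed circular M13 template; series mostly up to about 57 µM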
Sequence of DNA polymerase III PolC-type (Bacillus subtilis (strain 168)) (P13267 whole entry, looked up): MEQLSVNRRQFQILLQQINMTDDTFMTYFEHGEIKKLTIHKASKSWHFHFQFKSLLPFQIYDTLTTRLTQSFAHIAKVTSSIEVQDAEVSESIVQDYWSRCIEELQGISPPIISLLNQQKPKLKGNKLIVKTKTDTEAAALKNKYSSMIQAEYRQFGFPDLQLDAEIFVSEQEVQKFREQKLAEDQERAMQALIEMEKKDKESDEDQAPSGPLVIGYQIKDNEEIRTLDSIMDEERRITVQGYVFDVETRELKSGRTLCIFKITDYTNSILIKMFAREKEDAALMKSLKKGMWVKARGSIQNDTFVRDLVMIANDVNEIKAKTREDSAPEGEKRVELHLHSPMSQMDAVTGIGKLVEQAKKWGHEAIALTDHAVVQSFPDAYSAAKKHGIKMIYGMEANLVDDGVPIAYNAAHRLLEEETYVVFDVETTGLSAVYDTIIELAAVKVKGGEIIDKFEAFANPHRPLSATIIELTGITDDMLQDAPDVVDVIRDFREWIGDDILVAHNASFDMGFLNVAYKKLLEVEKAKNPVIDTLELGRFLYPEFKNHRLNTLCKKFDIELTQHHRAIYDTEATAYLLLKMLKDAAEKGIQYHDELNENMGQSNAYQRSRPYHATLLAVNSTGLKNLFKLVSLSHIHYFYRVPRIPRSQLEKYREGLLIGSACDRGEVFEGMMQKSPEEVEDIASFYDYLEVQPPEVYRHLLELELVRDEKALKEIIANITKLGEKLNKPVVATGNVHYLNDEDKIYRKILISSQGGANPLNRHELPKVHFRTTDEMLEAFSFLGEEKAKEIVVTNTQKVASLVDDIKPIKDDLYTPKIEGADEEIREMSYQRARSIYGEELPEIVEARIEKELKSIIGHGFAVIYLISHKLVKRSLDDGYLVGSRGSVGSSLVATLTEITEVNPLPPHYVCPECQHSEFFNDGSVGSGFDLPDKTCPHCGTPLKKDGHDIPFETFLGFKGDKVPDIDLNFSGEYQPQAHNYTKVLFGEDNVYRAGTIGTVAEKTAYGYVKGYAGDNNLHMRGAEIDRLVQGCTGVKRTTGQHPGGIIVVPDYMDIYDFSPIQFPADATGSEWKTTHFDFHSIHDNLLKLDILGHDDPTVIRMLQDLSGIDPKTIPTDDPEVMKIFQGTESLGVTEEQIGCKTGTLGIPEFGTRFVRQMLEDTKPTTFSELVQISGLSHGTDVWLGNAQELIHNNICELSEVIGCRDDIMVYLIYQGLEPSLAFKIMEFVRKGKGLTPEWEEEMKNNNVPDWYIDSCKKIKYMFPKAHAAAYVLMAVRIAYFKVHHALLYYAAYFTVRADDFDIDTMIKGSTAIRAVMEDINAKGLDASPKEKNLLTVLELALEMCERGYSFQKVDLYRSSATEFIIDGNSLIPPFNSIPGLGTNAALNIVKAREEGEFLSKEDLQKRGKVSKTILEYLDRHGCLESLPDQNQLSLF
How it was run: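 Inhibition of DNA synthesis by the reconstituted PolC holoenzyme, monitored through PicoGreen staining of dsDNA formed from ssM13Gori, dNTPs and NTPs, with compound preincubation and room-temperature reaction.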

[4] = molecular target: Tumor susceptibility gene 101 protein (Homo sapiens) (UniProt Q99816); assay: qHTS Validation Assay for Iinhibitors of HIV-1 Budding by Blocking the Interaction of PTAP/TSG101 (AID 485342; calls by dose curve)
How it was run: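 Compound wells held the Tsg101 binding domain (10 uM) and a FITC-conjugated PTAP peptide (50 nM) in buffer at pH 7.5 containing 0.15 M NaCl and 0.01% Tween 20; polarization was recorded after 20 min, r.t.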

[5] = molecular target: Beta-2 adrenergic receptor (Homo sapiens) (UniProt P07550); assay: qHTS validation assay of beta-arrestin-biased ligands of beta2-adrenergic receptor (AID 485366)
Sequence of Beta-2 adrenergic receptor (Homo sapiens) (P07550 whole entry, looked up): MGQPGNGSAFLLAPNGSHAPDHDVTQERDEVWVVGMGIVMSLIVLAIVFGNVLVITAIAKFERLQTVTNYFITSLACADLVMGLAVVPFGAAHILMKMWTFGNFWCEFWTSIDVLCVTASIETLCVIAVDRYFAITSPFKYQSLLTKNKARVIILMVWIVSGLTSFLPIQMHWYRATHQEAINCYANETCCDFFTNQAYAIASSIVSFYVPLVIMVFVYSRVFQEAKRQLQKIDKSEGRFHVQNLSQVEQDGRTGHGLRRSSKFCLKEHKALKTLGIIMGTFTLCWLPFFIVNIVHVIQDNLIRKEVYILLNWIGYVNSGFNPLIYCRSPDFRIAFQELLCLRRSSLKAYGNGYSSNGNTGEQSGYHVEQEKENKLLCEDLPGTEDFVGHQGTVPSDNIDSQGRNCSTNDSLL
How it was run: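 Arrestin-recruitment (Tango) reporter: ligand-bound beta2-AR recruits beta-arrestin, releasing tTA, which upregulates luciferase. Titrations of up to 46 microM incubated 18 hr at 37 degrees C before luminescent readout.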

[6] = Quantitative high throughput screen for delayed death inhibitors of the malarial parasite plastid, 96 hour incubation (AID 488745); also: nearly all actives have a fitted effect of over 70% in size; also: potency is read from the fitted curve at half-maximal effect
How it was run: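 Infected erythrocytes were added to compound in Albumax-supplemented RPMI 1640 at 0.1% parasitemia and 2% hematocrit (final), incubated 96 h at 37 C under 5% CO2, then luciferase reagent was added and luminescence measured.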

[7] = Quantitative high throughput screen for delayed death inhibitors of the malarial parasite plastid, 48 hour incubation (AID 488752); also: nearly all actives have a fitted effect of over 65% in size; also: potency is read from the fitted curve at half-maximal effect
How it was run: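 Readout is firefly luciferase luminescence from a reporter integrated into the parasite genome, with lower signal taken as inhibited growth. Infected red cells (0.1% parasitemia, 2% hematocrit final) are cultured with compound for one 48 h cycle at 37 C.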

[8] = molecular target: Thioredoxin reductase 1, cytoplasmic (Rattus norvegicus) (UniProt O89049); assay: qHTS Assay for Substrates of Mammalian Selenoprotein Thioredoxin Reductase 1 (TrxR1) (AID 488772);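 also: NADPH fluorescence in the first read after selenite addition and not the 8 min delta; series mostly up to about 57 µM; a drop in NADPH fluorescence below the no-compound background marks a TrxR1 substrate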
Sequence of Thioredoxin reductase 1, cytoplasmic (Rattus norvegicus) (O89049 whole entry, looked up): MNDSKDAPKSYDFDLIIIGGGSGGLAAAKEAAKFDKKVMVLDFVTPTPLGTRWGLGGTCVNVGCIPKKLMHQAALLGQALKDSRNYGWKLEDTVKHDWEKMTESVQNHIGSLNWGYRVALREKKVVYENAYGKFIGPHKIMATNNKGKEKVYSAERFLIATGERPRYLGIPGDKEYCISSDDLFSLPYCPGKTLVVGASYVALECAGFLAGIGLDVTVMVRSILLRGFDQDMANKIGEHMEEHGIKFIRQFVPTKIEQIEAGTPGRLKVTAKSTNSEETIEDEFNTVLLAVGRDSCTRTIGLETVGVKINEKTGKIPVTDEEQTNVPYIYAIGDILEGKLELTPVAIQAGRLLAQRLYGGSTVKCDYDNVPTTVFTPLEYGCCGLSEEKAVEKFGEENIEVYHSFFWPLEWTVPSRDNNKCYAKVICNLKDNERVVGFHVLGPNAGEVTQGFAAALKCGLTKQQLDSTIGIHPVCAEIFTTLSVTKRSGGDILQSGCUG
How it was run: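 Quantitative HTS in Tris-HCl buffer at pH 7.5 with EDTA and Tween-20, using rat TrxR1, 400 uM NADPH and 400 uM selenite (final). A fall in initial NADPH fluorescence relative to background marked substrate behaviour.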

[9] = molecular target: RecQ-like DNA helicase BLM (Homo sapiens) (UniProt P54132); assay: qHTS Validation Assay for Inhibitors of Bloom's syndrome helicase (BLM) (AID 2364)
Sequence of RecQ-like DNA helicase BLM (Homo sapiens) (P54132 whole entry, looked up): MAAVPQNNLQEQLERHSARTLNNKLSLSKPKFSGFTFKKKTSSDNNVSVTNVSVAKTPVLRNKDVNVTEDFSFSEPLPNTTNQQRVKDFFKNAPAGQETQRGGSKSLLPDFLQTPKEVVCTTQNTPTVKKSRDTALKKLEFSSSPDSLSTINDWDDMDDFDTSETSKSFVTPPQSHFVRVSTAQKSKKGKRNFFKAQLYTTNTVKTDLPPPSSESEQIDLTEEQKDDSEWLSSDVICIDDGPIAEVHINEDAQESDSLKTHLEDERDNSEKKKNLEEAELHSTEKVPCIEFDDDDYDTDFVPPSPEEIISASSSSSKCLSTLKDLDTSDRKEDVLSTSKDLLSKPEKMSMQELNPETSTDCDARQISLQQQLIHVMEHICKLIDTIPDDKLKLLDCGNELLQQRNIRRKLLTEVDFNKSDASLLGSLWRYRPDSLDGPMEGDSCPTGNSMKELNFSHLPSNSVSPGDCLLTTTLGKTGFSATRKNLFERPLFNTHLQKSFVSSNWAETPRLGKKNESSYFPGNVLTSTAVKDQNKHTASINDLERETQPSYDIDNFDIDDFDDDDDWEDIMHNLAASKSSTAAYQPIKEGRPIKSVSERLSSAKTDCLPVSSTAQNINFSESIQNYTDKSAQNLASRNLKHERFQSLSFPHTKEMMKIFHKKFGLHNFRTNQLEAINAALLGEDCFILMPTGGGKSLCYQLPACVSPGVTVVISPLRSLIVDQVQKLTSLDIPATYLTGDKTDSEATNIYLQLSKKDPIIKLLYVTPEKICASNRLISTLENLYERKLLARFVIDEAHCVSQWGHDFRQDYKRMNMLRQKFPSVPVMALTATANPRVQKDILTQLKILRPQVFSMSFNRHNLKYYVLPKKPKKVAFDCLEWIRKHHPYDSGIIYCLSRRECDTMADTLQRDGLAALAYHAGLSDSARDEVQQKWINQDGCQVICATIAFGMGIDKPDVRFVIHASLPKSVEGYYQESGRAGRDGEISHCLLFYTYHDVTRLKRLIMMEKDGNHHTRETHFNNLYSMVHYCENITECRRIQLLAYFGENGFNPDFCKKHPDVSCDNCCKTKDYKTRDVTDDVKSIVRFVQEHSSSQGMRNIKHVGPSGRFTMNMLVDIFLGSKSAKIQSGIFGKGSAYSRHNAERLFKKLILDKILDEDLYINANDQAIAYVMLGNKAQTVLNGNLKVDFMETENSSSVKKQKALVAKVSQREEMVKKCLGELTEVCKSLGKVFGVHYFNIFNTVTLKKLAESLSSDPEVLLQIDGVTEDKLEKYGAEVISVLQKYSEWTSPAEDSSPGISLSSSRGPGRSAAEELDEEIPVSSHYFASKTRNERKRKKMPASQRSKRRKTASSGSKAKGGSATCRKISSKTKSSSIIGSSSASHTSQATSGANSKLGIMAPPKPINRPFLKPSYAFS
How it was run: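 BLM 50 nM in 25 mM Tris-HCl pH 8.0, 5 mM NaCl, 2 mM MgCl2, 1 mM DTT, 0.01% Tween-20, 2.5 ug/ml poly(dI-dC); 15 min cpd preinc, RT. Start: 200 nM forked DNA + 2 mM ATP (final). TAMRA read, 2 reads 2 h apart.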

[10] = High Content Imaging Cell-Based qHTS for Inhibitors of the mTORC1 Signaling Pathway in MEF (Tsc2-/-, p53-/-) Cells (AID 2666);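 also: percent of cells scored positive for phospho-rpS6 Ser235/236 immunostaining by imaging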
How it was run: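 Read-out: % positive cells per well, with thresholds from highest- and lowest-signal wells, based on phospho-rpS6 (Ser235/236) intensity normalized to Hoechst nuclear stain. Cells: Tsc2-/-, p53-/- MEFs carrying empty vector; compound 24 hrs, 37 degree Celsius.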

[11] = Validation screen for small molecules that induce DNA re-replication in MCF 10A normal breast cells (AID 463097); also: nearly all actives have a fitted effect of over 60% in size; also: potency is read from the fitted curve at half-maximal effect
How it was run: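 Following 48 hr compound incubation (37 C, 5% CO2), MCF 10A cells receive Hoechst for 40 min at 37 C. Nuclei are then scanned (excitation 405 nm, emission 500-530 nm) for total fluorescence intensity.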

[12] = molecular target: Ubiquitin carboxyl-terminal hydrolase 2 (Homo sapiens) (UniProt O75604); assay: qHTS Validation Assay for Inhibitors of Ubiquitin-specific Protease USP2a Using CHOP2 as the Reporter (AID 463106)
How it was run: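 USP2 core (10nM final) was preincubated with compound for 30min at RT in 20mM Tris-HCl pH 8.0, 2mM CaCl2, 2mM beta-mercaptoethanol, 0.05% CHAPS. Ub-CHOP2 and reporter substrate (25nM each) were added, and fluorescence (Ex 485/Em 531nm) was read after 60min.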

[13] = qHTS Validation Assay to Find Inhibitors of Chronic Active B-Cell Receptor Signaling (AID 485345; active = well fitted curve in the direction sought with a large enough effect in the main read-out, with a control signal flat, not every such curve was filed as active; also: potency is read from the fitted curve at half-maximal effect)
How it was run: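 TMD8 ABC-DLBCL cells with dox-inducible green luciferase–IκBα fusion and red native luciferase; compounds 46 uM–3 nM, 4 h at 37C with doxycycline in 0.5% FBS IMDM. Green/red ratio normalized to basal and 10 uM MG-132.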

[14] = Cytometry Cell-Based qHTS for Inhibitors of the mTORC1 Signaling Pathway in MEF cells (AID 2668);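 also: Tsc2-/- p53-/- mouse embryonic fibroblasts stably re-expressing wild-type Tsc2; percent cells positive for phospho-rpS6 Ser235/236 relative to propidium iodide stain; series mostly up to about 38 µM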
How it was run: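 In MEFs grown in DMEM + 10% FBS, a 24 hrs compound exposure preceded imaging of phospho-rpS6 Ser235/236 by laser-scanning cytometry.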

[15] = Cytometric Cell-Based qHTS for Inhibitors of the mTORC1 Signaling Pathway in MEF (Tsc2-/-, p53-/-) Cells (AID 2660);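 also: percent of cells above a phospho-rpS6 to PI ratio cutoff in each well; series mostly up to about 38 µM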
How it was run: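 Immunofluorescence qHTS of rpS6 Ser235/236 phosphorylation: MEFs (Tsc2-/-, p53-/-) treated 24 h, 37 C, in DMEM + 10% FBS. Alexa-488 signal normalized to PI count, referenced to rapamycin (7.5 nM) and DMSO; PI cell number recorded for viability.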

[16] = molecular target: ATP-dependent 6-phosphofructokinase (Trypanosoma brucei brucei) (UniProt O15648); assay: qHTS Validation Assay to Find Inhibitors of T. brucei phosphofructokinase (AID 485368); conditions: outcome: dose series up to 57.5 µM
How it was run: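 Steps: substrate mix (0.5 mM F6P, 0.1 mM ATP, MgCl2, TEA pH 8.0); compound; 1.25 nM T. brucei PFK; 45 min RT; ATP depletion 10 min; ADP-to-ATP detection 10 min; luminescence read; curve fitting and classification.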

[17] = molecular target: Flap endonuclease 1 (Homo sapiens) (UniProt P39748); assay: qHTS Validation Assay for the Inhibitors of Human Flap endonuclease 1 (FEN1) (AID 488816)
Sequence of Flap endonuclease 1 (Homo sapiens) (P39748 whole entry, looked up): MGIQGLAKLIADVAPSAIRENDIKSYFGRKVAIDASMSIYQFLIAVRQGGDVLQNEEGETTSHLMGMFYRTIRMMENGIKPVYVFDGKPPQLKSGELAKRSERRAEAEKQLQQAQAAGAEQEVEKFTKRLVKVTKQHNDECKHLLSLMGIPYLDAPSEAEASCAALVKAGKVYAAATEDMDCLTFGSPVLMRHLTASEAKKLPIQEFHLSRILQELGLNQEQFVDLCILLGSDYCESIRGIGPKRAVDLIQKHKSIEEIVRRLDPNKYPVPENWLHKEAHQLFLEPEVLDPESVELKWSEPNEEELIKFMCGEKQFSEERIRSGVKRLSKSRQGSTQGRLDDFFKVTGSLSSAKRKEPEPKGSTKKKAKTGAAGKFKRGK
How it was run: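 FEN1, dispensed as a 10 nM reagent, was preincubated with pin-transferred compounds for 15 min at room temperature before substrate was added (50 nM final). Plates were read at 0 and 15 min, and a four-parameter Hill equation was fitted to the concentration-response data.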

[18] = molecular target: Thioredoxin reductase 1, cytoplasmic (Rattus norvegicus) (UniProt O89049); assay: qHTS Assay for Inhibitors of Mammalian Selenoprotein Thioredoxin Reductase 1 (TrxR1) (AID 488773); conditions: Potency: inhibition;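 also: drop in NADPH fluorescence over an 8 min run after selenite addition; series mostly up to about 57 µM; nearly all actives have a fitted effect of over 40% in size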
How it was run: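 Steps: enzyme (90 nM) plus NADPH (400 uM final), 5 min at ~22 deg C; compound added, 15 min; selenite (400 uM final) added; fluorescence followed for 8 min. Concentration-response curves derived from the normalized delta values.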

[19] = molecular target: Ferritin light chain (Equus caballus) (UniProt P02791); assay: qHTS Validation Assay for Identification of Novel General Anesthetics (AID 2323); also: series mostly up to about 77 µM
Sequence of Ferritin light chain (Equus caballus) (P02791 2-175 limits assumed): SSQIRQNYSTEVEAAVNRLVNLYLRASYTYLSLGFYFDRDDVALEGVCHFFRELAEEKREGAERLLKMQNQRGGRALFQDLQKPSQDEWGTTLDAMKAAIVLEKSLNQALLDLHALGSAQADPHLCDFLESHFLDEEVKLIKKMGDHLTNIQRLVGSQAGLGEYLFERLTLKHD
How it was run: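 Normalized fluorescence response, scaled between free 1-AMA and 1-AMA/apoferritin complex, fitted to a four-parameter Hill equation for concentration-effect values. Binding mix: 10 uM horse-spleen apoferritin, 50% saturated 1-AMA in PBS; read 380/535 nm after 10 min.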

Measured: Potency

COC(=O)C1=C(C)NC(C)=C(C(=O)OCCN(C)Cc2ccccc2)C1c1cccc([N+](=O)[O-])c1 (configuration not stated)
inactive: [1] | [3] | [4] | [5] | [8]
active: [2] 18.5 µM | [6] 3.29 µM | [7] 2.94 µM

O=C(CCCN1CCC(O)(c2cccc(C(F)(F)F)c2)CC1)c1ccc(F)cc1
active: [6] 9.28 µM | [7] 13.1 µM
not listed: [2] | [14] | [15] | [16] | [17] | [18] | [19]
inactive: all other assays above

COc1ccc([C@@H]2Sc3ccccc3N(CCN(C)C)C(=O)[C@@H]2OC(C)=O)cc1
not listed: [1] | [9] | [12] | [15] | [16] | [17] | [18] | [19]
inactive: all other assays above

COCCOC(=O)C1=C(C)NC(C)=C(C(=O)OC(C)C)C1c1cccc([N+](=O)[O-])c1 (configuration not stated)
active: [13] 9.2 µM
not listed: [6] | [7] | [8] | [9] | [18] | [19]
inactive: all other assays above

CC(C)(Oc1ccc(CCNC(=O)c2ccc(Cl)cc2)cc1)C(=O)O
not listed: [1] | [6] | [7] | [9] | [11] | [12] | [19]
inactive: all other assays above

CCOC(=O)C1=C(C)NC(C)=C(C(=O)OC)C1c1cccc([N+](=O)[O-])c1 (configuration not stated)
inactive: [1] | [15] | [10] | [12] | [3] | [4] | [5] | [8] | [17]
active: [13] 9.2 µM

COc1ccc2c(c1OC)C(=O)O[C@@H]2[C@H]1c2c(cc3c(c2OC)OCO3)CCN1C
not listed: [1] | [6] | [7] | [9] | [11] | [15] | [16] | [19]
inactive: all other assays above

COCC(=O)O[C@]1(CCN(C)CCCc2nc3ccccc3[nH]2)CCc2cc(F)ccc2[C@@H]1C(C)C
active: [2] 10.4 µM | [7] 5.86 µM
inactive: [9] | [3] | [4] | [5] | [8] | [18] | [17]

COCCCC/C(=N\OCCN)c1ccc(C(F)(F)F)cc1
not listed: [6] | [7] | [9] | [13] | [16] | [17] | [19]
inactive: all other assays above

CN(C)CCN(Cc1cccs1)c1ccccn1
not listed: [1] | [15] | [19]
inactive: all other assays above

NC(=O)c1cn(Cc2c(F)cccc2F)nn1
inactive: [10] | [2] | [14] | [12] | [3] | [4] | [13] | [5] | [17]

COC(=O)C1=C(C)NC(C)=C(C(=O)OC(C)(C)CN(C)CCC(c2ccccc2)c2ccccc2)C1c1cccc([N+](=O)[O-])c1 (configuration not stated)
inactive: [10] | [12] | [3] | [4] | [13] | [5] | [16] | [8] | [18] | [17]

Cc1cc(C)c(/C=C2\C(=O)Nc3ccccc32)[nH]1
inactive: [19] | [10] | [2] | [3] | [5] | [16] | [6] | [18] | [17]

CN1C[C@H](C(=O)N[C@]2(C)O[C@@]3(O)[C@@H]4CCCN4C(=O)[C@H](Cc4ccccc4)N3C2=O)C[C@@H]2c3cccc4[nH]cc(c34)C[C@H]21
not listed: [1] | [6] | [7] | [8] | [9] | [11] | [12] | [19]
inactive: all other assays above

C#CCN(C)CCCOc1ccc(Cl)cc1Cl
not listed: [6] | [13] | [16] | [19]
inactive: all other assays above

Nc1nc(N)c2nc(-c3ccccc3)c(N)nc2n1
inactive: [9] | [15] | [10] | [2] | [12] | [3] | [4] | [5] | [17]
active: [6] 8.28 µM

NC1=NCC2c3ccccc3Cc3ccccc3N12 (configuration not stated)
not listed: [1] | [6] | [7] | [9] | [11] | [12] | [15] | [19]
inactive: all other assays above

CCn1cc(C(=O)O)c(=O)c2cc3c(cc21)OCO3
not listed: [1] | [7] | [8] | [12] | [15] | [16] | [18] | [19]
inactive: all other assays above

CC1=C(C)C(=O)C(CCCCC#CCCCC#CCO)=C(C)C1=O
active: [13] 16.4 µM | [6] 10.4 µM | [7] 8.28 µM
inactive: [1] | [15] | [10] | [12] | [3] | [4] | [5] | [8] | [17]

CCOC(=O)C1=C(C)NC(C)=C(C(=O)OC)C1c1cccc(Cl)c1Cl (configuration not stated)
inactive: [1] | [15] | [10] | [2] | [3] | [4] | [5] | [18]
active: [11] 11.2 µM | [7] 11.7 µM

CN1CCN(C2=Nc3ccccc3Oc3ccc(Cl)cc32)CC1
not listed: [1] | [6] | [7] | [9] | [14] | [15] | [16] | [19]
inactive: all other assays above

NS(=O)(=O)c1cc2c(cc1Cl)NC(C1CC3C=CC1C3)NS2(=O)=O (configuration not stated)
active: [1] 11.2 µM
not listed: [6] | [9] | [16] | [19]
inactive: all other assays above

Brc1c(NC2=NCCN2)ccc2nccnc12
inactive: [15] | [10] | [2] | [11] | [12] | [3] | [4] | [5] | [6]
